Screening results (PubChem)
Compounds with a hit are over-represented: about 3.1% of the library has one in this group of screens.
Neddyl block – cullin neddylation inhibition; TR-FRET cullin neddylation, biochemical; 360,000 tested, 0.58% active; P61081+Q13564; calls only at 25 µM; AID 651699; in the data active = inhibition above about 36%
LEDGF integ inh – blocks HIV-1 LEDGF/p75-dependent DNA integration. TR-FRET IN-LEDGF/p75 DNA integration, Eu/Cy5. inhibition, % at 3.7 µM. 370,000 tested, 0.64% active. AID 743269;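 active = inhibition above the screen-wide mean plus 3 SD, cut at about 13% in these data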;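 also: signal is the Cy5 over europium emission ratio at 671 and 618 nm; 0% = plate median of compound wells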
UHRF1 MBD2 ctr – human UHRF1 methylated DNA binding inhibitors; Q96T88; UHRF1 binding to methylated oligo, TR-FRET; inhibition, % at 4.4 µM; 370,000 tested, 0.75% active; AID 687016; in the data active = inhibition above about 21%;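 also: UHRF1 SRA domain binding a hemimethylated CpG hairpin DNA probe; 0% = median of test compound wells and 100% = reference inhibitor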
MBD2 DNA inh – blocks human MBD2 binding to methylated DNA; inhibition, % at 4.4 µM; TR-FRET, MBD2 binding to methylated oligonucleotide; AID 686964; Q9UBB5; 370,000 tested, 0.31% active; in the data active = inhibition above about 13%
Target sequence (Q9UBB5 whole entry, looked up): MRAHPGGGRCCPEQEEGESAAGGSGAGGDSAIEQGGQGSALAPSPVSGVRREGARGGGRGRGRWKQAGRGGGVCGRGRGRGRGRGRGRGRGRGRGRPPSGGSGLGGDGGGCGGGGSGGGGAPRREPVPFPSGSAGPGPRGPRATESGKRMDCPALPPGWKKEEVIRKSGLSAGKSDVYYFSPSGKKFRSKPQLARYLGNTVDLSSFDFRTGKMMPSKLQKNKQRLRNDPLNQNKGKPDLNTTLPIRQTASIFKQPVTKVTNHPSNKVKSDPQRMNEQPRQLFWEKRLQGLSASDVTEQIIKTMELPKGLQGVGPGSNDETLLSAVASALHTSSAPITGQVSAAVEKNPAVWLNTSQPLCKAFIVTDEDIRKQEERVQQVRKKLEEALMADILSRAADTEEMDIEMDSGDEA
KLK7 zymogen act – proKLK7 (human) activation, primary screen. purified proKLK7, EDANS-DABCYL substrate fluorescence; 100% is mature enzyme control, 0% vehicle. 370,000 tested, 0.9% active. P49862. activation, % at 7 µM;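 active = activation above the mean of all tested compounds plus 3 SD, computed per campaign excluding outliers beyond control limits, cut at about 13% in these data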
Rin1-Abl PPI inh – human Rin1-Abl interaction inhibition; TR-FRET Rin1/Abl binding, biochemical; AID 588664; inhibition, % at 7.35 µM; 360,000 tested, 0.4% active; P00519+Q13671; in the data active = inhibition above about 5%, passing the limit was not always enough
proKLK7 act conf – proKLK7 activation, confirmation; shares compounds with KLK7 zymogen act; purified proKLK7, EDANS-DABCYL substrate fluorescence; scaled: vehicle 0, mature enzyme 100; activation, % at 7 µM; 3,200 tested, 68% active; AID 686949;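 active = activation, as change over the incubation, above the mean of all tested compounds plus 3 SD, cut at about 13% in these data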
EDANS-DABCYL int – fluorescence interference counter-screen for KLK7 activators; shares compounds with KLK7 zymogen act; EDANS-DABCYL substrate fluorescence interference, no enzyme, 4 h; solvent 0%, active enzyme control 100%; activation, % at 7 µM; 3,200 tested, 80% active;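 active = activation above the all-compound mean plus 3 SD, ignoring values outside control-based bounds, cut at about 4.8% in these data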;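 also: value is the 4 h activation minus the activation read at time zero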
EDANS interf – EDANS fluorescence interference in dose response, no enzyme; shares compounds with KLK7 zymogen act; 250 tested, 20% active; EC50, µM; EDANS-DABCYL peptide fluorescence interference;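 active = compounds that raise the fluorescence signal in this interference counterscreen, with EC50 at or below 10 µM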;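 also: intact quenched peptide substrate alone read at 355 nm excitation and 520 nm emission; signal is fluorescence gain from T0 to T4 after four hours at room temperature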
Numbers without * were called inactive; i = inactive; x = not tested or not shown.

SMILES	Neddyl block	LEDGF integ inh	UHRF1 MBD2 ctr	MBD2 DNA inh	KLK7 zymogen act	Rin1-Abl PPI inh	proKLK7 act conf	EDANS-DABCYL int	others
Cc1cc(=O)oc2cc3c(cc12)CCCN3	i	-5	-3	-7	60*	1	66*	63*
Nc1c(C(=O)NCc2ccco2)c2nc3ccccc3nc2n1CCN1CCOCC1	x	4	-8	-5	34*	-6	-12	-17
COC(=O)C(C)Oc1cc(C)cc2oc(=O)c3c(c12)CCC3 (stereo unspecified)	x	-4	4	-9	16*	-4	7	12*
COc1cc(O)cc2c1cc([N+](=O)[O-])c1c(C(=O)O)cc3c(c12)OCO3	i	1	-5	-12	-1	-2	x	x
COc1ccc2cc(C(=O)C3CCCN(C4CCOCC4)C3)ccc2c1 (stereo unspecified)	x	5	0	-2	139*	-2	4	20*
O=C1NC(=O)[C@]2(Cc3ccccc3N3CCN(c4ccccc4)CC32)C(=O)N1c1ccccc1 (stereo partly specified)	i	6	1	-1	1	1	x	x
COc1cc(C)cc2oc(=O)c(CC(=O)N3C[C@H]4C[C@@H](C3)c3cccc(=O)n3C4)c(C)c12	x	2	-2	-1	22*	-4	15*	17*
CC1CN(CC(=O)c2ccccc2Cl)CC(C)O1 (stereo unspecified)	i	1	1	-5	16*	0	0	0
O=C(Cc1cc(=O)oc2cc(O)ccc12)NN=Cc1ccc(N(CCCl)CCCl)cc1	x	-6	2	6	119*	1	44*	31*	EDANS interf=i
Cc1nn(Cc2ccccc2)c(C)c1C(=O)OCC(=O)Nc1cc(S(C)(=O)=O)ccc1Cl	i	-4	0	-3	0	2	x	x
O=c1c2ccccc2nc(/C=C/c2ccc(O)cc2)n1-c1cccc(O)c1	x	4	-1	3	214*	3	207*	78*
[N-]=[N+]=NCCN1CCC(O)CCC1=O (stereo unspecified)	i	-2	0	-2	0	-2	x	x
CN1OC[C@@H]2CN3C4(C[C@@H]21)c1ccccc1C3(c1ccccc1)c1ccccc14	x	-2	0	1	-1	x	x	x
O=C(NCCN1CCC2(CC1)C(=O)NCN2c1ccccc1)C(c1ccccc1)c1ccccc1	x	2	-1	1	1	x	x	x
C[C@]12CCC3C(CC[C@@H]4C[C@H](O)CC[C@]34C)C1CCC2=O (stereo partly specified)	i	-4	3	-2	0	4	x	x
O=c1c2ccccc2nc(/C=C/c2ccc(O)cc2)n1-c1ccc(O)cc1	x	1	-2	-2	26*	-4	14*	2	EDANS interf=>23
COC(=O)C1=C(c2cccc(OC)c2OC)C[C@@H]2CC[C@H]1N2C(=O)NCc1ccco1	i	0	-3	0	0	-1	x	x
O=c1[nH]c(=S)n(Cc2ccc(F)cc2)c(O)c1C=NCC1CCCO1 (stereo unspecified)	i	1	1	3	0	1	x	x
CC1=NCCc2c1[nH]c1cc(O)ccc21	i	-1	-11	-12	80*	-10	68*	71*
CCC1(OC(=O)CN)C(=O)OCc2c1cc1n(c2=O)Cc2cc3ccccc3nc2-1 (stereo unspecified)	i	x	x	x	x	-6	x	x
O=c1[nH]c(=S)n(Cc2ccc(F)cc2)c(O)c1/C=N/N1CCCCC1	i	-1	2	2	14*	-2	2	1
CCOC(=O)[C@]12Cc3ccccc3[C@H]1N(CCC(=O)OC)C(=O)c1ccccc12	i	2	1	5	0	x	x	x
COc1ccc2c(c1)[nH]c1c(C)nccc12	x	-2	6	7	47*	-1	20*	11*	EDANS interf=i
Cn1c(O)c(/C=C2\C=c3ccccc3=NC2=O)c(=O)n(C)c1=O	i	-2	75*	-5	13*	-1	14*	12*
CCOC(=O)c1cccc(C2=C(CNC(=O)c3ccc([N+](=O)[O-])cc3)[C@H]3CC[C@@H](C2)N3Cc2ccccc2)c1	i	-6	-2	0	0	-3	x	x
SMILES	Neddyl block	LEDGF integ inh	UHRF1 MBD2 ctr	MBD2 DNA inh	KLK7 zymogen act	Rin1-Abl PPI inh	proKLK7 act conf	EDANS-DABCYL int	others
O=[N+]([O-])c1cccc(O)c1	i	-4	-1	1	1	-1	x	x
COCCCNP1(=O)OCC(C)([N+](=O)[O-])CO1 (stereo unspecified)	i	1	1	-7	0	-1	x	x
C#CC1(O)CCC2C3CCC4=CC(=O)CCC4=C3C=CC21C (stereo unspecified)	i	-4	-1	4	14*	5	9	11*
O=C(NCCN1CCC2(CC1)C(=O)NCN2c1ccccc1)c1ccc(F)cc1F	x	6	1	3	0	x	x	x
CCc1ccc(N2C(=O)NC(=O)/C(=C/c3cccn3CCOc3ccc(C)cc3)C2=O)cc1	i	-2	0	2	-1	-1	x	x
CC(C)OC(=O)c1c(N)n(CC2CCCO2)c2nc3ccccc3nc12 (stereo unspecified)	x	3	-8	-3	48*	-3	73*	72*
CC(C)C(O)(C(=O)OCC1=CCN2CCC(O)C12)C(C)O (stereo unspecified)	i	1	1	-2	0	1	x	x
CCn1c(=O)cc(OCC(=O)N2CCC3(CC2)OCCO3)c2ccccc21	i	2	4	0	0	4	x	x
COC(=O)C1C(OC(=O)c2ccccc2)CC2CCC1[N+]2(C)C (stereo unspecified)	x	3	-1	-2	1	x	x	x
CN(C)c1ccc(/C=C2/C(=N\O)C3CCN2CC3)cc1	i	0	-3	-4	56*	2	130*	153*
COc1ccc2c3c([nH]c2c1)C(C)=NCC3	x	-1	-2	0	54*	-3	58*	72*
O=C(c1cc2c(s1)-c1ccccc1OC2)N1CCC2(CC1)OCCO2	x	-2	0	2	50*	-4	63*	75*
